In PubChem BioAssay AID1159580 (chemical genetic matrix, 2015):
Values joined by “and” are separate entries in the source; they are usually repeats but may differ in a detail not shown here. Equal values may be shown once. In all, about 5,500 compounds went through this assay and about 2,000 (36%) were called active. Inconclusive results (about 18%) are left out. No stated cut-off is given here; in the data, active means normalized growth mostly below about 0.91 (no sharp cut-off); inconclusive means no clear call, values can overlap the other calls; inactive means mostly above about 0.92. The list shows a part of the results.

Assay: chemical genetic growth profiling, strain panel (AID 1159580);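 further: tested at 20 µM; growth read once vehicle control cultures reached saturation at 30 °C; 1 = growth at the plate median or of vehicle wells; lower values mean less growth of the strain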
Conditions: growth OD

Measured: normalized growth

COc1ccc(CN(CCN(C)C)c2ccccn2)cc1
inactive: S. cerevisiae deletion strains, locus YJR066W, strain TOR1, hits give low values 0.997 | S. cerevisiae deletion strains, locus YJR075W, strain HOC1, hits give low values 0.979 | S. cerevisiae deletion strains, locus YKL009W, strain mrt4, hits give low values 0.954 | S. cerevisiae deletion strains, locus YKL068W, hits give low values 0.992 | S. cerevisiae deletion strains, locus YKL085W, strain MDH1 (second series), hits give low values 0.978 | S. cerevisiae deletion strains, locus YKL085W, strain MDH1, hits give low values 0.978 | S. cerevisiae deletion strains, locus YKL160W, strain elf1, hits give low values 1.04 | S. cerevisiae deletion strains, locus YKL190W, strain CNB1, hits give low values 0.996 | S. cerevisiae deletion strains, locus YKR001C, strain vps1, hits give low values 0.994 | S. cerevisiae deletion strains, locus YKR026C, strain gcn3, hits give low values 1.01 | S. cerevisiae deletion strains, locus YKR091W, strain srl3, hits give low values 1 | S. cerevisiae deletion strains, locus YLL001W, strain dnm1, hits give low values 1.01 | S. cerevisiae deletion strains, locus YLL026W, hits give low values 1.02 | S. cerevisiae deletion strains, locus YLL041C, strain sdh2, hits give low values 1.01 | S. cerevisiae deletion strains, locus YLR027C, strain aat2, hits give low values 1.02 | S. cerevisiae deletion strains, locus YLR039C, strain RIC1, hits give low values 0.996 | S. cerevisiae deletion strains, locus YLR058C, strain SHM2, hits give low values 0.997 | S. cerevisiae deletion strains, locus YLR102C, strain apc9, hits give low values 0.996 | S. cerevisiae deletion strains, locus YLR113W, strain HOG1, hits give low values 1.01 | S. cerevisiae deletion strains, locus YLR221C, strain rsa3, hits give low values 1.01 | S. cerevisiae deletion strains, locus YLR258W, strain gsy2, hits give low values 1.03 | S. cerevisiae deletion strains, locus YLR262C, strain YPT6 (second series), hits give low values 1.01 | S. cerevisiae deletion strains, locus YLR262C, strain YPT6, hits give low values 0.992 | S. cerevisiae deletion strains, locus YLR268W, strain sec22, hits give low values 0.963 | S. cerevisiae deletion strains, locus YLR320W, strain mms22, hits give low values 1.02 | S. cerevisiae deletion strains, locus YLR330W, strain CHS5, hits give low values 0.98 | S. cerevisiae deletion strains, locus YLR342W, strain FKS1 (second series), hits give low values 0.995 | S. cerevisiae deletion strains, locus YLR342W, strain FKS1, hits give low values 1.03 | S. cerevisiae deletion strains, locus YLR357W, strain rsc2, hits give low values 1.03 | S. cerevisiae deletion strains, locus YLR370C, strain arc18, hits give low values 1.02 | S. cerevisiae deletion strains, locus YLR371W, strain rom2, hits give low values 0.972 | S. cerevisiae deletion strains, locus YLR384C, strain iki3, hits give low values 1.02 | S. cerevisiae deletion strains, locus YLR418C, strain cdc73, hits give low values 1 | S. cerevisiae deletion strains, locus YML016C, strain PPZ1, hits give low values 0.997 | S. cerevisiae deletion strains, locus YML032C, strain rad52, hits give low values 0.979 | S. cerevisiae deletion strains, locus YML120C, strain ndi1, hits give low values 1.02 | S. cerevisiae deletion strains, locus YML124C, strain tub3, hits give low values 0.991 | S. cerevisiae deletion strains, locus YMR058W, strain fet3, hits give low values 1 | S. cerevisiae deletion strains, locus YMR078C, strain ctf18, hits give low values 0.992 | S. cerevisiae deletion strains, locus YMR125W, strain sto1, hits give low values 1.02 | S. cerevisiae deletion strains, locus YMR129W, hits give low values 1.01 | S. cerevisiae deletion strains, locus YMR205C, strain PFK2, hits give low values 1.02 | S. cerevisiae deletion strains, locus YMR223W, strain ubp8, hits give low values 1.02 | S. cerevisiae deletion strains, locus YMR231W, strain pep5, hits give low values 1.02 | S. cerevisiae deletion strains, locus YMR307W, strain GAS1, hits give low values 1.01 | S. cerevisiae deletion strains, locus YNL067W, strain RPL9B, hits give low values 0.996 | S. cerevisiae deletion strains, locus YNL071W, strain lat1, hits give low values 1.02 | S. cerevisiae deletion strains, locus YNL128W, strain TEP1, hits give low values 0.967 | S. cerevisiae deletion strains, locus YNL175C, strain NOP13, hits give low values 1.01 | S. cerevisiae deletion strains, locus YNL183C, strain NPR1, hits give low values 0.991 | S. cerevisiae deletion strains, locus YNL197C, strain WHI3, hits give low values 0.966 | S. cerevisiae deletion strains, locus YNL209W, strain ssb2, hits give low values 1.04 | S. cerevisiae deletion strains, locus YNL224C, strain SQS1, hits give low values 0.988 | S. cerevisiae deletion strains, locus YNL233W, strain BNI4, hits give low values 1 | S. cerevisiae deletion strains, locus YNL248C, strain rpa49, hits give low values 1.05 | S. cerevisiae deletion strains, locus YNL250W, strain rad50, hits give low values 0.985 | S. cerevisiae deletion strains, locus YNL271C, strain bni1, hits give low values 0.992 | S. cerevisiae deletion strains, locus YNL298W, strain CLA4, hits give low values 0.997 | S. cerevisiae deletion strains, locus YNL307C, strain MCK1, hits give low values 0.986 | S. cerevisiae deletion strains, locus YNL322C, strain KRE1 (second series), hits give low values 1.04 | S. cerevisiae deletion strains, locus YNR049C, strain mso1, hits give low values 1.01 | S. cerevisiae deletion strains, locus YNR052C, strain pop2, hits give low values 0.993 | S. cerevisiae deletion strains, locus YOL006C, strain TOP1, hits give low values 1.04 | S. cerevisiae deletion strains, locus YOL012C, strain htz1 0.809 | S. cerevisiae deletion strains, locus YOL147C, strain pex11, hits give low values 0.988 | S. cerevisiae deletion strains, locus YOR001W, strain rrp6, hits give low values 0.991 | S. cerevisiae deletion strains, locus YOR061W, strain CKA2, hits give low values 1 | S. cerevisiae deletion strains, locus YOR069W, strain VPS5, hits give low values 0.986 | S. cerevisiae deletion strains, locus YOR070C, strain gyp1, hits give low values 1.02 | S. cerevisiae deletion strains, locus YOR080W, strain dia2, hits give low values 1.03 | S. cerevisiae deletion strains, locus YOR083W, strain WHI5 (second series), hits give low values 0.991 | S. cerevisiae deletion strains, locus YOR083W, strain WHI5, hits give low values 0.998 | S. cerevisiae deletion strains, locus YOR106W, strain vam3, hits give low values 1.04 | S. cerevisiae deletion strains, locus YOR136W, strain idh2, hits give low values 1 | S. cerevisiae deletion strains, locus YOR144C, strain elg1, hits give low values 1 | S. cerevisiae deletion strains, locus YOR184W, strain ser1, hits give low values 1 | S. cerevisiae deletion strains, locus YOR231W, strain MKK1, hits give low values 1 | S. cerevisiae deletion strains, locus YOR265W, strain rbl2, hits give low values 1.02 | S. cerevisiae deletion strains, locus YOR270C, strain vph1, hits give low values 1.08 | S. cerevisiae deletion strains, locus YOR290C, strain snf2, hits give low values 1.04 | S. cerevisiae deletion strains, locus YOR316C, strain cot1, hits give low values 0.988 | S. cerevisiae deletion strains, locus YPL051W, strain arl3, hits give low values 1.04 | S. cerevisiae deletion strains, locus YPL078C, strain atp4, hits give low values 1.04 | S. cerevisiae deletion strains, locus YPL106C, strain sse1, hits give low values 1.04 | S. cerevisiae deletion strains, locus YPL240C, strain hsp82, hits give low values 1.01 | S. cerevisiae deletion strains, locus YPL241C, strain CIN2, hits give low values 0.995 and 0.99 | S. cerevisiae deletion strains, locus YPL256C, strain CLN2, hits give low values 1.05 | S. cerevisiae deletion strains, locus YPR119W, strain clb2, hits give low values 0.988 | S. cerevisiae deletion strains, locus YPR141C, strain kar3, hits give low values 0.981 | S. cerevisiae deletion strains, locus YPR163C, strain tif3, hits give low values 0.988 | S. cerevisiae deletion strains, locus YPR167C, strain met16, hits give low values 0.983 | S. cerevisiae deletion strains, strain wtn01, hits give low values 0.984 | S. cerevisiae strains, strain wild type, hits give low values 0.992
